Measured values taken from PubChem BioAssay (NCI).
The panel holds about 79,000 compounds, 15% with a hit somewhere; the sample as a whole holds those more often. Unmarked numbers belong to inactive results. Active and inactive are the calls of the source. Cut-off read from the data, not from the text of the source: active = growth inhibition above about 70%; inactive = the rest.

Test: NCI Yeast Anticancer Drug Screen. Data for the wt2 strain (AID 169);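 note: 0% = growth of vehicle-treated yeast cultures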
Conditions: S. cerevisiae wt2 strain growth inhibition, stronger effect = higher value
Experimental: Growth inhibition of yeast strains with defined genetic alterations is measured as a screen for potential anti-cancer activity. Selected strains with alterations in DNA damage repair or cell cycle control were exposed to compounds and growth inhibition was measured relative to vehicle treated controls. The strain used in this assay is wt2

Structure (SMILES) | growth inhibition (at 1.2 µM) [%] | growth inhibition (at 3.7 µM) [%] | growth inhibition (at 11.0 µM) | growth inhibition (at 33.0 µM) | growth inhibition (at 100.0 µM)
CNCCCNc1c2ccccc2nc2cccc([N+](=O)[O-])c12 | 2 | 23 | 86% (active) | 97% (active) | 99% (active)
C[C](C)(C)[Ge]([O][Ge]([c]1ccccc1)[c]1ccccc1)([O][Ge]([c]1ccccc1)[c]1ccccc1)[C](C)(C)C | -1 | 10 | 46% | 64% | 64%
CC(=O)Nc1ccc(/C=C/[N+](=O)[O-])cc1 | -4 | -3 | -4% | 11% | 91% (active)
Cc1cc(C)c(NC(=S)NC(=O)c2ccccc2)cc1C | -43 | -49 | -43% | -4% | 22%
N/C(=N/N=C/c1cc(Br)cc(Br)c1O)NO | -2 | -9 | 35% | 94% (active) | 98% (active)
O=C(O)CCCC1CCCc2c1ccc1ccccc21 (stereo not given) | -1 | 1 | 7% | 57% | 99% (active)
CCOC(=O)C(C(=O)OCC)=P(c1ccccc1)(c1ccccc1)c1ccccc1 | -2 | -3 | -4% | -9% | 95% (active)
CCOc1c(N=Nc2ccccc2OC)c(C)nn1C(=S)S | 0 | 3 | 10% | 32% | 75% (active)
